From PubChem
ASM inhibitor = inhibitors of human secretory acid sphingomyelinase. placental ASM, HMU-PC fluorogenic substrate, 60 min. Potency, µM (titrated, usually from 57.5 µM), usual class: inhibitors. hit rate 0.006% among 340,000
Target sequence (P17405 47-631 limits assumed): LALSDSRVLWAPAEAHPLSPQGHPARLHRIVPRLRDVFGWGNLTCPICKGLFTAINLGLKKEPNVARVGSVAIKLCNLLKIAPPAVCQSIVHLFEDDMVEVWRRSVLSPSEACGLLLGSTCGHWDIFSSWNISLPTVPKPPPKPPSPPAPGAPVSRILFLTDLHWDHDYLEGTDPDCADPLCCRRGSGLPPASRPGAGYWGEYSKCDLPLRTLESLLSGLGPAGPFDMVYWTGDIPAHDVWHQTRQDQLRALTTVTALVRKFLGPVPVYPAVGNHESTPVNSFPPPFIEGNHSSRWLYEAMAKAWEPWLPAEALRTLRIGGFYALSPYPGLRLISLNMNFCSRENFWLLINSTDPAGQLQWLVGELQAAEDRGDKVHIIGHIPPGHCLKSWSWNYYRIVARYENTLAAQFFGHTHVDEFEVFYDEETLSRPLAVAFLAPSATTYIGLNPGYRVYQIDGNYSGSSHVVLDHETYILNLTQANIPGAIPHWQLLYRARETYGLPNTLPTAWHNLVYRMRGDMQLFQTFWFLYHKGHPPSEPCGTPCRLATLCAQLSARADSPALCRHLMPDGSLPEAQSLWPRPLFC
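Steps: dispense placental human ASM, pin compound, wait 10 min at room temperature, add HMU-PC0 substrate at 9 uM final, incubate 60 min at 37 °C, add stop solution raising pH to 10, read fluorescence.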
TGFb SMAD3 inh = inhibitors of TGF-b signaling | HepG2 CAGA-GFP TGF-b/SMAD3 reporter, GFP fluorescence, 18 h; TGF-beta stimulated, 500 pg/mL final | Potency, µM (series often up to 46.1 µM), hits mostly inhibitors | hit rate 1.2% among 410,000 | AID 588855; note: nearly all actives have a fitted effect of over 65% in size
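Inhibition was scored as loss of TGF-beta-induced (500 pg/mL final, 18 hours, 37 degrees C) GFP in HEPG2 cells carrying a CAGA-GFP reporter, in DMEM with 1% FBS. Well GFP was summed per cell; Activity was normalised to unstimulated and stimulated DMSO wells, then concentration-response fitting.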
HepG2 viability = HepG2 cytotoxicity, counter-screen for TGF-b inhibitors | HepG2 CAGA-GFP viability, ATP luminescence, 18 h | Potency, µM (series often up to 46.1 µM), usual class: cytotoxic | hit rate 0.76% among 410,000 | AID 588856
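HepG2 CAGA-GFP cells (1000/well, DMEM with 1% FBS) received compound, then TGF-beta at 500 pg/mL final, and were incubated 18 hours at 37 degrees C. Viability was read by CellTiter-Glo luminescence. Media-only wells were set as complete cell-killing and DMSO as no toxicity.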
IL-1B inflam inh = inhibitors of inflammasome signaling (IL-1 beta secretion) | hit rate 4.7% among 360,000 | activity change, % at 57.5 µM | THP-1 LPS/ATP IL-1B secretion, AlphaLISA, 16 h; stronger effect = lower value; in the data active = activity change below about -50%; inconclusive = mostly about -30% to -49%
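Secreted IL-1B measured by AlphaLISA bead assay after 16 h compound exposure of THP-1 cells; compounds (final up to 57.5 uM) added 1 h before LPS (250 ng/mL) and ATP (1.25 mM) stimulation; lower signal means less secretion.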
TDP1 cell noCPT = qHTS for Inhibitors of human tyrosyl-DNA phosphodiesterase 1 (TDP1): qHTS in cells in absence of CPT | DT40 Tdp1-/- hTDP1 cells, no CPT, ATP luminescence, 48 h | Potency, µM (doses to about 46.2 µM), usual class: inhibitors | hit rate 15% among 420,000 | AID 686978, 2013; note: nearly all actives have a fitted effect of over 55% in size
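No-CPT arm: Tdp1-/-;hTDP1 DT40 cells (400/well) plus compounds, incubated ≥48 hr at 37 °C. Readout CellTiter-Glo luminescence.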
TDP1 cell CPT = growth inhibition of DT40 Tdp1-/-;hTDP1 cells with camptothecin (screen for TDP1 inhibitors); chicken DT40 Tdp1-/-;hTDP1 cells + 20 nM CPT, ATP luminescence, 48 h; Potency, µM (highest dose often 46.2 µM), most hits filed as inhibitors; hit rate 12% among 420,000; note: nearly all actives have a fitted effect of over 55% in size
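Cell growth measured by CellTiter-Glo luminescence after a minimum 48 h, 37 C compound exposure with 20 nM CPT in Tdp1-knockout DT40 cells stably expressing hTDP1, seeded 400/well; qHTS titration format.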
Numbers stand for hits; . = inactive; ? = inconclusive; / = not tested or not shown; [ ] = dose if it differs, or a comment. In the library only some 19% were active in any assay of this set; here they are far more common. Unless noted, calls come from the whole dose curve; as a rule, active = well fitted curve in the direction sought with a large enough effect; inconclusive = small, poorly fitted or top-dose-only effect, or another doubt; inactive = no such curve, though single readings can be large; an effect the other way counts as inactive or inconclusive.

SMILES	ASM inhibitor	TGFb SMAD3 inh	HepG2 viability	IL-1B inflam inh	TDP1 cell noCPT	TDP1 cell CPT
COc1ccc2nc3n(c(=O)c2c1)-c1ncccc1C(=O)NC3C (stereo not drawn)	/	.	.	.	?	.
CCCCCCCCCCCC1N=C(N)NC(CCCO)=C1C(=O)OC (stereo not drawn)	.	.	.	?	3.7µM	5.8µM
COc1cccc(CC(=O)Nc2ccc(-c3nc4ccccc4s3)cc2)c1	/	.	.	/	.	.
CC(C)Cc1nc(SCc2cccnc2)c2c(=O)n(C)c(=O)n(C)c2n1	.	.	.	.	?	18.4µM
CC1(C)Cc2c(sc3c2c(=N)n(Cc2ccco2)c(=O)n3CC(=O)Nc2ccccc2)CO1	.	.	.	-50.9	?	?
O=C(CCn1c(=O)c2ccccc2n(CC(=O)Nc2cccc(F)c2)c1=O)NCCc1ccccc1	/	.	.	/	.	.
CCOC(=O)[C@H]1[C@H]2COc3cc(OC)ccc3[C@@H]2N2C(=O)c3cc(F)ccc3NC(=O)[C@@]12C	.	?	.	.	?	?
CCOc1ccc(C(=O)NCC(=O)Nc2ccc(N3CCOCC3)cc2)cc1OCC	.	.	.	.	.	.
Cc1cc(=O)oc2cc3c(cc12)OCO3	.	?	.	.	.	.
COC(=O)CC/C(O)=C1\C(=O)CC(C)(C)CC1=Nc1ccccc1OC	.	.	.	.	?	23µM
CC(=O)c1ccc(NC(=O)CSc2nc(-c3ccc(C)cc3)nc3c2c(=O)n(C)c(=O)n3C)cc1	/	.	.	/	.	.
O=C1c2ccccc2/C(=C\C#Cc2ccccn2)N1c1ccccc1	.	.	.	-100	?	?
COc1ccc(-c2cn3c(C)c(C(=O)Nc4cccc(C)n4)sc3n2)cc1	.	.	.	.	23.1µM	?
Cc1nc([N+](=O)[O-])c(Br)n1CC(=O)c1ccc2ccccc2c1	?	?	10µM	-120	21µM	21µM
CCOC(=O)C(C#N)C(=N)C1C(=O)OC2CCCCC21 (stereo not drawn)	/	.	.	.	.	.
COc1ccc(NC(=O)CN(C)C(=O)c2sc3cc(Cl)ccc3c2Cl)cc1	.	.	.	.	?	.
Fc1ccccc1Sc1ccccc1CNC1=NCCN1	.	.	.	.	13µM	21µM
Cc1nn(-c2cccc(Cl)c2)nc1C(=O)Nc1cccc(C(=O)NC2CC2)c1	.	.	.	.	10.3µM	?
CC(=O)c1c(C)[nH]c(C(=O)OCC(=O)c2ccc(Br)cc2)c1C	/	.	.	.	18.4µM	?
COc1ccc(C(=O)C(C)OC(=O)c2sc(C)nc2C)cc1 (stereo not drawn)	.	.	.	.	.	.
CCOC(=O)C1(C)CCCN(C(=O)c2cc(C)on2)C1 (stereo not drawn)	/	.	.	.	.	.
CCCCNc1nc2c(-c3cccc(C)c3)nnn2c2ccccc12	/	.	.	/	.	.
Cc1ccc(S(=O)(=O)N[C@H](C(=O)NC2CCC(C)CC2)C(C)C)cc1 (stereo partly drawn)	.	.	.	.	18.4µM	?
CN(C)c1cc(-c2ccc(Br)cc2)oc(=O)c1Cl	.	.	.	-51	?	.
O=C(Nc1ccc(O)c(C(=O)O)c1)c1cccc(NC(=O)c2ccco2)c1	.	.	.	.	.	.
CC(C)C[C@H]1CN(CCCC[C@H]2CNC(=O)C(=O)N2CCc2ccccc2)C(=O)C(=O)N1CCc1ccccc1	/	/	/	.	.	.
